Data reported in PubChem BioAssay (Tox21).
Records with an inconclusive call do not appear. Activity calls are given as the source filed them. Unless noted, the call rests on the fitted dose curve.

How the values were obtained:
[1] = target: Thyrotropin receptor (Homo sapiens) (UniProt P16473); experiment: qHTS assay to identify small molecule agonists of the thyroid stimulating hormone receptor (TSHR) signaling pathway (AID 1224843); further: nearly all actives have a fitted effect of over 45% in size
In short: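 HEK293/TSHR, 800 cells/well; cpd 30 min RT; add cAMP-d2 + anti-cAMP-cryptate, 1 h RT; fluorescence read on plate reader. 15-pt titration, n=3.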

[2] = qHTS assay to identify small molecule agonists of the hypoxia (HIF-1) signaling pathway - cell viability counter screen (AID 1224844); further: nearly all actives have a fitted effect of over 50% in size
In short: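 Cytotoxicity measured by CellTiter-Glo ATP luminescence in the wells also read for beta-lactamase signal. Cells were HRE-bla ME-180 (2,000/well, 0.5% dialyzed FBS), exposed to compounds for 17 h at 37C.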

[3] = qHTS assay to identify small molecule agonists of H2AX (AID 1224845; active means well fitted activation curve with a large enough effect in the signal ratio in the repeat runs, not every such curve was filed as active; the % refers to the signal ratio)
In short: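 Wild-type CHO-K1 cells, plated overnight, exposed 3hr at 37C to 15 concentrations (0.76% DMSO final). Lysed, then HTRF anti-pH2AX (S139) cryptate and anti-H2AX-d2 antibodies, 24 hr room temperature; 665/620 nm emission read.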

[4] = qHTS assay to identify small molecule agonists of the hypoxia (HIF-1) signaling pathway (AID 1224846; active means well fitted activation curve with a large enough effect in the signal ratio in the repeat runs, not every such curve was filed as active; the % refers to the signal ratio)
In short: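 Compounds added to ME-180 cells carrying hypoxia-response-element beta-lactamase reporter (0.5% dialyzed FBS, 5 h preplating), 17 h at 37C; agonist activity detected by CCF4-AM B/G FRET read-out.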

[5] = qHTS assay to identify small molecule agonists of H2AX - cell viability counter screen (AID 1224847); further: top concentration of the series differs between compounds; nearly all actives have a fitted effect of over 30% in size
In short: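 Viability of CHO-K1 (wild type) cells after 3 hr compound exposure was measured by CellTiter-Glo luminescence.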

[6] = qHTS assay to identify small molecule antagonists of the estrogen related receptor (ERR) signaling pathway from Tox21 library (AID 1224848; active means well fitted curve in the direction sought with a large enough effect in the repeat runs; an effect the other way counts as inactive or inconclusive; further: nearly all actives have a fitted effect of over 50% in size)
In short: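 Compounds dissolved in DMSO are pin-transferred onto ERR reporter cells (2,000 per well) that have settled for 6 h at 37 C. Plates then incubate 18 h at 37 C before ONE-Glo luciferase reagent and a luminescence read 30 min later.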

[7] = qHTS assay to identify small molecule agonists of the estrogen related receptor (ERR) signaling pathway from Tox21 library (AID 1224849); conditions: ERR reporter cell line, ONE-Glo luciferase, 18 h; at 92.4 µM (top of the series) unless noted; further: nearly all actives have a fitted effect of over 15% in size
In short: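 Luminescent agonist read-out (One-Glo, 30-minute room-temperature incubation) following 18-hour compound treatment at 37 C of the ERR cell line, which had been plated 6 hours before dosing.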

[8] = qHTS RealTime-Glo MT Cell Viability Assay in HepG2 cells - 24 hour (AID 1224867; active means well fitted curve in the direction sought with a large enough effect in the repeat runs; an effect the other way counts as inactive or inconclusive; further: nearly all actives have a fitted effect of over 50% in size)
In short: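 Luminescence read-out: viable HepG2 cells reduce a prosubstrate to a NanoLuc substrate, giving a signal proportional to live cell number. Reads taken at 0, 8, 16, 24, 32 and 40 h of compound exposure at 37 C.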

[9] = qHTS RealTime-Glo MT Cell Viability Assay in HEK293 cells - 32 hour (AID 1224868; active means well fitted curve in the direction sought with a large enough effect in the repeat runs; an effect the other way counts as inactive or inconclusive; further: top concentration of the series differs between compounds; nearly all actives have a fitted effect of over 50% in size)
In short: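 Nonlytic real-time viability readout: viable cells convert prosubstrate to NanoLuc substrate, giving luminescence proportional to live cell number. HEK293, 600 cells/well, compound added after 5 h, continuous culture at 37 C.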

[10] = A CellTox Green Cytotoxicity Assay to monitor cytotoxicity in HEK293 cells - 0 hour (AID 1224869; active means well fitted curve in the direction sought with a large enough effect in the repeat runs; an effect the other way counts as inactive or inconclusive; further: nearly all actives have a fitted effect of over 50% in size)
In short: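 Fluorescence from a DNA-binding dye excluded by viable cells was measured repeatedly in the same HEK293 wells (600 cells/well) during continuous compound exposure at 37 C. Each assay gives one read point: 0, 8, 16, 24, 32 or 40 h.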
On the % scale 0 is the no-effect control and ±100 the full control effect.

Thyrotropin receptor (Homo sapiens), sequence (P16473 whole entry, looked up): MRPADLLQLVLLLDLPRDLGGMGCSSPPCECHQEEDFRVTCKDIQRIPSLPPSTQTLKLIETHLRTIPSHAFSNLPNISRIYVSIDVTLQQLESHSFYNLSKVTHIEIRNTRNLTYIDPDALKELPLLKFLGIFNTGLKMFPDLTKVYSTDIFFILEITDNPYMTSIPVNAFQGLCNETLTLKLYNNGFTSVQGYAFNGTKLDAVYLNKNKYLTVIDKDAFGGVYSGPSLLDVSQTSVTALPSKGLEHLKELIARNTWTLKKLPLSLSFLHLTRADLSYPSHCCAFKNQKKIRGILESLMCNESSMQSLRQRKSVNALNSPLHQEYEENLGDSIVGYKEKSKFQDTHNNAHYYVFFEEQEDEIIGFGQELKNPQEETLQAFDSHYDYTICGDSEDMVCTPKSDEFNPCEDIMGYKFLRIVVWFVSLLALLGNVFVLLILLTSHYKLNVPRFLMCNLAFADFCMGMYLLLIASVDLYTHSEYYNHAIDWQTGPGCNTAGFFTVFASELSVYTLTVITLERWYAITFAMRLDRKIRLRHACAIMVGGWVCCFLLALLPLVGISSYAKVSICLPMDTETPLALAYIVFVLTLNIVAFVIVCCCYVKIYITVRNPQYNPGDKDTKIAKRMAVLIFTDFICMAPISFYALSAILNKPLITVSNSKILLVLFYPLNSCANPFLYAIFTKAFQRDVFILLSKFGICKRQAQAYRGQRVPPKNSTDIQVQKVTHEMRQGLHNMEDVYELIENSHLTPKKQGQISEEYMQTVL

OCCOc1ccc(OCCO)cc1
inactive: Potency [1] | Potency [2] | outcome [3] | outcome [4] | Potency [5] | Potency [6] | activity change, positive = activation [7] 2.76% | Potency [8] | Potency [9] | Potency [10]

FC1(F)C(F)(F)C(F)(F)C2(F)C(F)(F)C(F)(F)C(F)(F)C(F)(F)C2(F)C1(F)F (configuration not stated)
inactive: Potency [1] | Potency [2] | outcome [3] | outcome [4] | Potency [5] | Potency [6] | Potency [8] | Potency [9] | Potency [10]

CCCCCSCCCCC
inactive: Potency [1] | Potency [2] | outcome [3] | outcome [4] | Potency [5] | Potency [6] | activity change, positive = activation [7] 6.38% | Potency [8] | Potency [10]

O=S(O)CO
inactive: Potency [1] | Potency [2] | outcome [3] | outcome [4] | Potency [5] | Potency [6] | activity change, positive = activation [7] 4.77% | Potency [8] | Potency [10]

NC(=O)COCCN1CCN(C(c2ccccc2)c2ccc(Cl)cc2)CC1 (configuration not stated)
inactive: Potency [1] | Potency [2] | outcome [3] | outcome [4] | Potency [5] | Potency [6] | activity change, positive = activation [7] 5.27% [at 42.5 µM] | Potency [9] | Potency [10]

COC(=O)c1cc(C(=O)OC)cc(S(=O)(=O)O)c1
inactive: Potency [1] | Potency [2] | outcome [3] | outcome [4] | Potency [5] | Potency [6] | activity change, positive = activation [7] 0.501% | Potency [8] | Potency [9] | Potency [10]

CC(=O)N(CC(O)CO)c1c(I)c(C(=O)NCCO)c(I)c(C(=O)NCC(O)CO)c1I (configuration not stated)
inactive: Potency [1] | Potency [2] | outcome [3] | outcome [4] | Potency [5] | Potency [6] | activity change, positive = activation [7] 5.17% [at 42.5 µM] | Potency [8] | Potency [10]

CCOC(=O)C(=O)OCC
inactive: Potency [1] | Potency [2] | outcome [3] | outcome [4] | Potency [5] | Potency [6] | activity change, positive = activation [7] 4.42% | Potency [8] | Potency [9] | Potency [10]

CC(C)OC(=O)c1ccccc1
inactive: Potency [1] | Potency [2] | outcome [3] | outcome [4] | Potency [5] | Potency [6] | Potency [8] | Potency [9] | Potency [10]

CC1=CC(C)C(C=O)CC1 (configuration not stated)
inactive: Potency [1] | Potency [2] | outcome [3] | outcome [4] | Potency [5] | Potency [6] | activity change, positive = activation [7] 0.053% | Potency [9] | Potency [10]

CCCc1cc(C(N)=S)ccn1
inactive: Potency [1] | Potency [2] | outcome [3] | outcome [4] | Potency [5] | Potency [6] | activity change, positive = activation [7] -6.09% [at 42.5 µM] | Potency [8] | Potency [10]

O=C1CCCN1C1CCCCC1
inactive: Potency [1] | Potency [2] | outcome [3] | outcome [4] | Potency [5] | Potency [6] | activity change, positive = activation [7] -1.04% | Potency [9] | Potency [10]

CCCCCCCCS(=O)(=O)Cl
inactive: Potency [1] | Potency [2] | outcome [3] | outcome [4] | Potency [5] | Potency [6] | activity change, positive = activation [7] 7.34% | Potency [8] | Potency [10]

CO[C@]12C[C@@H](COC(=O)c3cncc(Br)c3)CN(C)[C@@H]1Cc1cn(C)c3cccc2c13
inactive: Potency [1] | Potency [2] | outcome [3] | outcome [4] | Potency [5] | Potency [6] | activity change, positive = activation [7] 6.2% [at 42.5 µM] | Potency [9] | Potency [10]

CCCCCCCCCCCC
inactive: Potency [1] | Potency [2] | outcome [3] | outcome [4] | Potency [5] | Potency [6] | activity change, positive = activation [7] 11.3% | Potency [8] | Potency [10]

CC(NC(CCc1ccccc1)C(=O)O)C(=O)N1C(=O)N(C)CC1C(=O)O (configuration not stated)
inactive: Potency [1] | Potency [2] | outcome [3] | outcome [4] | Potency [5] | Potency [6] | activity change, positive = activation [7] 2.19% [at 42.5 µM] | Potency [8] | Potency [9] | Potency [10]

CN(C)CCCNCCCN(C)C
inactive: Potency [1] | Potency [2] | outcome [3] | outcome [4] | Potency [5] | Potency [6] | activity change, positive = activation [7] -4.23% | Potency [9] | Potency [10]

CC1(C)C(O)C(C)(C)C1O (configuration not stated)
inactive: Potency [1] | Potency [2] | outcome [3] | outcome [4] | Potency [5] | Potency [6] | activity change, positive = activation [7] 1.44% | Potency [8] | Potency [9] | Potency [10]

Cc1cc2c(cc1S(N)(=O)=O)S(=O)(=O)CCC2
inactive: Potency [1] | Potency [2] | outcome [3] | outcome [4] | Potency [5] | Potency [6] | activity change, positive = activation [7] 2.29% [at 42.5 µM] | Potency [9] | Potency [10]

CCOc1ccc(C(=O)OCCN(CC)CC)cc1
inactive: Potency [1] | Potency [2] | outcome [3] | outcome [4] | Potency [5] | Potency [6] | activity change, positive = activation [7] 1.57% [at 42.5 µM] | Potency [8] | Potency [10]

C=COCC1CCC(CO)CC1 (configuration not stated)
inactive: Potency [1] | Potency [2] | outcome [3] | outcome [4] | Potency [5] | Potency [6] | activity change, positive = activation [7] 2.36% | Potency [8] | Potency [10]

CCc1cccc2c(CCO)c[nH]c12
inactive: Potency [1] | Potency [2] | outcome [3] | outcome [4] | Potency [5] | Potency [6] | activity change, positive = activation [7] 6.5% [at 42.5 µM] | Potency [8] | Potency [10]

C[C@@H]1CCN(C(=O)[C@H](CCCN=C(N)N)NS(=O)(=O)c2cccc3c2NC[C@H](C)C3)[C@@H](C(=O)O)C1
inactive: Potency [1] | Potency [2] | outcome [3] | outcome [4] | Potency [5] | Potency [6] | activity change, positive = activation [7] 6.26% [at 42.5 µM] | Potency [9] | Potency [10]
